The source of these data is PubChem BioAssay (Tox21).

“And” between values parts separate entries of the source, which are not always exact repeats. Equal entries are not always repeated. Where a structure was tested more than once in an assay, its records may differ in their call. The source made the active and inactive calls. Where a call stands in place of a potency, no number is given. Calls follow the shape of the full dose curve.
Potency is read from the fitted curve at half-maximal effect.

Sequence of Estrogen receptor (Homo sapiens) (P03372 whole entry, looked up): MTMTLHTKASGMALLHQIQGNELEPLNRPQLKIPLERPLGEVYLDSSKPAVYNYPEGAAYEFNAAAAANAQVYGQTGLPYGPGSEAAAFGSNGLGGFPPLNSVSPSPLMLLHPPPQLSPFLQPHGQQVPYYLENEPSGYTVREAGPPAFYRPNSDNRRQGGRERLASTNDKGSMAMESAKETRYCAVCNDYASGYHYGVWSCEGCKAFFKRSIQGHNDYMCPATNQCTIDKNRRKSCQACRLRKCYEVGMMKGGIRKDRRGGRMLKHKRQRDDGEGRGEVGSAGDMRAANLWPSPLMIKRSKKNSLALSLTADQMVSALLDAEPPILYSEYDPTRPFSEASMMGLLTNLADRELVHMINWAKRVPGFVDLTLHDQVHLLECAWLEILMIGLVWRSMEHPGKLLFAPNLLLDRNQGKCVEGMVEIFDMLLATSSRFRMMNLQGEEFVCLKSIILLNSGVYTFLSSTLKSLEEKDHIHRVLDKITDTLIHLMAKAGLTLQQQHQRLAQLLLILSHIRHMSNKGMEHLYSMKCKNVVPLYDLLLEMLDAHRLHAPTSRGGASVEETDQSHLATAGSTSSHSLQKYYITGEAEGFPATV

In the assay the target is Estrogen receptor (Homo sapiens) (UniProt P03372). The assay is described as follows: qHTS assay to identify small molecule agonists of the estrogen receptor alpha (ER-alpha) signaling pathway in the presence of an antagonist (AID 1259383). Also: nearly all actives have a fitted effect of over 15% in size. To be noted: VM7Luc4E2 cells, ERE-luciferase, +ICI-182,780, 22 h; series mostly up to 92.4 µM. The text has this:
National Center for Advancing Translational Sciences [NCATS] NIH Chemical Genomics Center [NCGC] U.S. Environmental Protection Agency [EPA] National Institutes of Environmental Health Sciences [NIEHS] National Toxicology Program [NTP] Assay overview: Estrogen receptor (ER), a member of nuclear hormone receptor plays an important role in development, metabolic homeostasis and reproduction. Two subtypes of ER, ER-alpha and ER-beta, have similar expression patterns with some uniqueness in both types. Endocrine disrupting chemicals (EDCs) and their interactions with steroid hormone receptors like ER causes disruption of normal endocrine function. Therefore, it is important to understand the effect of environmental chemicals in ER signaling pathway. For identifying ER agonists, VM7Luc4E2 cell line has been used in the current assay. VM7Luc4E2 cell line (provided by Denison MS, University of California) endogenously expresses full-length ER-alpha and is stably transfected with a plasmid containing four estrogen responsive elements (ERE) upstream of a luciferase reporter gene. This current screening for measuring luciferase reporter gene activity using VM7Luc4E2 cells against Tox21 10K library collection is a confirmation study on agonist mode screening in presence of ER-antagonist (ICI-182,780) at 10.0nM final concentration.
Assay Protocol Summary: VM7Luc4E2 cells were cultured in phenol red free assay medium containing 10% charcoal stripped FBS for 5 days prior to the assay. The cells were dispensed at 4,000 cells in 4uL of assay medium per well into white wall/solid-bottom 1536-well plates (Corning Life Sciences, Corning, NY) using a Multidrop Combi (Thermo Fisher Scientific Inc., Waltham, MA) dispenser. After the assay plates were incubated at 37C and 5% CO2 for 24hr, 1uL of 10.0nM (final concentration) ICI-182,780 or assay buffer was added using two separate tips of Flying Reagent Dispenser (FRD, Aurora Discovery, San Diego, CA). Then 23nL of compounds dissolved in DMSO at 15 concentrations and positive controls or DMSO only was transferred to the assay plates by a Pintool station (Wako, San Diego, CA). The assay plates were incubated at 37C and 5% CO2 for 22hr. For luciferase read, 4uL/well ONE-Glo reagent (Promega Corporation, Madison, WI) was added to each well using FRD and after 30min incubation at room temperature, luminescence signal was measured on ViewLux plate reader (PerkinElmer, Shelton, CT).
A general note: In qHTS, concentration-response curves come from the screen itself.
In the case of `CCCCCCCCCCCCCCCC[N+](C)(C)Cc1ccccc1`, the Potency result is “inactive”.

Consider `COc1ccc2cc(S(=O)(=O)N[C@H](CC(=O)N[C@H](Cc3ccc(CN4[C@H](C)CCC[C@@H]4C)cc3)C(=O)N(C)C(C)C)c3ccc4c(c3)OCO4)ccc2c1`, for which the Potency result was “inactive”.

`O=CC(=O)c1ccccc1`: the Potency entry was “inactive”.

In the case of `NC1CCCCC1`, the Potency is 1.09 µM (active) and inactive.

For the compound `CCCCCCCC(=O)OCC(COC(=O)CCCCCCC)OC(=O)CCCCCCC`, the Potency entry is “inactive”.

As to `O=c1[nH]cc(F)c(=O)[nH]1`, the Potency result is “inactive”.

As to `COc1ccc2c(c1)c(CC(=O)O)c(C)n2C(=O)c1ccc(Cl)cc1`, the Potency entry was “inactive”.

For the compound `COc1ccc(C(Cl)=C(c2ccc(OC)cc2)c2ccc(OC)cc2)cc1`, the Potency is 15.3 µM (active) and 8.41 µM (active).

As to `O=S1(=O)OC(c2ccc(O)cc2)(c2ccc(O)cc2)c2ccccc21`, the Potency entry was “inactive”.

Consider `Cc1cccc(C)c1`, for which the Potency entry was “inactive”.

Take `CCN(Cc1c(F)cccc1Cl)c1c([N+](=O)[O-])cc(C(F)(F)F)cc1[N+](=O)[O-]`: the Potency result was “inactive”.

`O=C1OC2(c3ccccc31)c1cc(Br)c(O)c(Br)c1Oc1c2cc(Br)c(O)c1Br`: the Potency result is “inactive”.

In the case of `CN1[C@@H]2CC(OC(=O)[C@H](CO)c3ccccc3)C[C@H]1[C@@H]1O[C@@H]12` (stereo not given in full), the Potency entry is “inactive”.

With `O=c1[nH]cnc2c1ncn2[C@H]1CC[C@@H](CO)O1`, the Potency result was “inactive”.

With `CCCCC1(COC(=O)CCC(=O)O)C(=O)N(c2ccccc2)N(c2ccccc2)C1=O`, the Potency entry was “inactive”.

Take `O=C(O)c1ccccc1`: the Potency result was “inactive”.

Turning to `CCc1nc(N)nc(N)c1-c1ccc(Cl)cc1`, the Potency result is “inactive”.

Take `CN1CCc2cccc3c2[C@H]1Cc1ccc(O)c(O)c1-3`: the Potency entry is “inactive”.

With `CN(N=O)C(=O)N[C@@H]1[C@@H](O)[C@H](O)[C@@H](CO)O[C@@H]1O`, the Potency result is “inactive”.

For `CCCc1cc(=O)[nH]c(=S)[nH]1`, the Potency result was “inactive”.

In the case of `Nc1ccc2c(c1)CN1C(=O)c3ccccc3C1=N2`, the Potency was 92 nM (active).

Take `CN[C@H]1CC[C@@H](c2ccc(Cl)c(Cl)c2)c2ccccc21`: the Potency entry was “inactive”.

For the compound `C1CCC(C(CC2CCCCN2)C2CCCCC2)CC1` (stereo not given), the Potency result was “inactive”.

Regarding `NC(=O)n1c(O)c(C(=O)c2cccs2)c2cc(Cl)ccc21`, the Potency entry was “inactive”.

Consider `CCOc1ccc(NC(C)=O)cc1`, for which the Potency entry was “inactive”.

For the compound `CC(=O)CCC(=O)O`, the Potency entry was “inactive”.

Consider `CC(C)C(=O)Nc1ccc([N+](=O)[O-])c(C(F)(F)F)c1`, for which the Potency entry was “inactive”.

For the compound `Cc1ncc([N+](=O)[O-])n1C`, the Potency result is “inactive”.

As for `NC(CO)(CO)CO`, the Potency result is “inactive”.

With `CC12CCC(CC1)C(C)(C)O2`, the Potency result was “inactive”.

For `Cc1cc(=O)oc2cc(O)ccc12`, the Potency result was “inactive”.

Regarding `C=C(C)C(=O)OCC(C)O` (stereo not given), the Potency result was “inactive”.

Take `CCN(CC)C(=O)c1cccc(C)c1`: the Potency result is “inactive”.

Turning to `CN(C)C(=O)Nc1ccc(Cl)c(Cl)c1`, the Potency entry was “inactive”.

With `NC(=O)c1cccnc1`, the Potency entry is “inactive”.

As to `COc1ccc(OC(F)(F)F)cc1CN[C@H]1CCCN[C@H]1c1ccccc1`, the Potency entry is “inactive”.

As for `CCOC(N)=O`, the Potency result is “inactive”.

For the compound `C=C1CC[C@H](O)C/C1=C\C=C1/CCC[C@]2(C)[C@@H]([C@H](C)CCCC(C)C)CC[C@@H]12`, the Potency entry was “inactive”.

On to `Nc1ccc(O)c([N+](=O)[O-])c1`, for which the Potency result is “inactive”.

As to `C=CCc1ccc(O)c(OC)c1`, the Potency result is “inactive”.
